The source of these data is PubChem BioAssay (NCATS).

For some of these results: Potency and affinity values are given separately. Active and inactive are the calls of the source. A call without a number means that no potency is given here. Calls come from the whole dose curve. Starred links: 1 amine or outer side, 2 acyl side, 3 side chain; linkers in the order of their positions; H or OH if unused. Positions of bridges follow the written chain, without caps; N, C: chain ends. Non-standard residues stand in square brackets, D forms with d. Residues, ends and D or L forms follow the SMILES beside them. ξ: configuration not given here. *: point of attachment. ΔAla(3-NHCONH2) = NC(=O)NC=C(N)C(=O)O; X1 = NC1=NCCC(C(N[*:1])C(=O)[*:2])N1; ξβ3hOrn = NCCCC(N)CC(=O)*; Dap = NC[CH](N)C(=O)O

The conditions of one assay: Ebola virus entry assay, blue channel fluorescence.
Regarding `C[C@]12CC[C@H]3[C@@H](CCC4=CC(=O)CC[C@@H]43)[C@@H]1CC[C@@H]2OC(=O)CCc1ccccc1`, the result was inactive. Regarding `CCOC(=O)[C@H](CCc1ccccc1)N[C@@H](C)C(=O)N1[C@H](C(=O)O)C[C@@H]2CCC[C@@H]21`, the outcome was inactive.

Regarding `CC[C@@H](CO)NC(=O)[C@@H]1C=C2c3cccc4c3c(cn4C)C[C@H]2N(C)C1`, the call was inactive. Same read-out and setting: with `COc1ccc(OC)c(C(O)CNC(=O)CN)c1` (stereo not drawn) the entry was “inactive”; with `O=C(O)CCCc1ccccc1`, “inactive”; with `NS(=O)(=O)c1cc2c(cc1Cl)NC=NS2(=O)=O`, “inactive”.

With `CC1=NS(=O)(=O)c2cc(Cl)ccc2N1`, the result was inactive. Consider `O=c1[nH]cc(F)c(=O)[nH]1`, for which the compound was called inactive.

For `C[C@@H](O)[C@H]1C(=O)N2C(C(=O)O)=C(S[C@@H]3CN[C@H](C(=O)N(C)C)C3)[C@H](C)[C@H]12`, the compound was classed as inactive. Same read-out and setting: with `CC(C)(C(=O)O)c1ccc(C(O)CCCN2CCC(C(O)(c3ccccc3)c3ccccc3)CC2)cc1` (stereo not drawn) the entry was “inactive”.

In general, AC50 refers to the concentration at which the activity in the assay is half-maximal. In the case of `CNCCC(Oc1ccc(C(F)(F)F)cc1)c1ccccc1` (stereo not drawn), the AC50 was 14.1 µM (active).

With `CCOC(=O)c1ncn2c1CN(C)C(=O)c1cc(F)ccc1-2`, the call was inactive.

The conditions of a further assay: Ebola virus entry assay, green fluorescence channel.
As to `NC(=O)N1c2ccccc2CC(=O)c2ccccc21`, the compound was classed as inactive. On the same count and under the same terms, with `O=C(CCCN1CCC(O)(c2ccc(Cl)cc2)CC1)c1ccc(F)cc1` the entry was “inactive”; with `O=C(O)P(=O)(O)O`, “inactive”; with `C[C@H]1[C@H](NC(=O)/C(=N/OC(C)(C)C(=O)O)c2csc(N)n2)C(=O)N1S(=O)(=O)O` (stereo in doubt), “inactive”. As to `CCCCc1nc(Cl)c(CO)n1Cc1ccc(-c2ccccc2-c2nn[nH]n2)cc1`, the result was inactive. Same read-out and setting: with `Cc1cn[nH]c1` the entry was “inactive”.

For `CC(C(=O)O)c1cccc(C(=O)c2ccccc2)c1` (stereo not drawn), the compound was called inactive.

Regarding `CC(C)c1nc(CN(C)C(=O)N[C@H](C(=O)N[C@@H](Cc2ccccc2)C[C@H](O)[C@H](Cc2ccccc2)NC(=O)OCc2cncs2)C(C)C)cs1`, the compound was called inactive. As to `CC1=C(C(=O)O)N2C(=O)[C@@H](NC(=O)[C@H](N)c3ccc(O)cc3)[C@H]2SC1`, the result was inactive. With `O=C1CCc2ccc(OCCCCN3CCN(c4cccc(Cl)c4Cl)CC3)cc2N1`, the compound was classed as inactive. The same measure, in the same setting: with `CC(S)C(=O)NCC(=O)O` (stereo not drawn) the entry was “inactive”; with `CCCN(CCC)CCc1cccc2c1CC(=O)N2`, “inactive”; with `NCC(CC(=O)O)c1ccc(Cl)cc1` (stereo not drawn), “inactive”. `NC(=O)OCC(COC(N)=O)c1ccccc1`: the call was inactive.

In the case of `O=C1C(=O)c2ccccc2C(O)=C1C1CCC(c2ccc(Cl)cc2)CC1` (stereo not drawn), the compound was classed as inactive. On the same count and under the same terms, with `NCCCC(O)(P(=O)(O)O)P(=O)(O)O` the entry was “inactive”. In the case of `CN(CCOc1ccc(CC2SC(=O)NC2=O)cc1)c1ccccn1` (stereo not drawn), the result was inactive. On the same count and under the same terms, with `N[C@@H]1CONC1=O` the entry was “inactive”; with `CCCC(CCC)C(=O)O`, “inactive”; with `CC(C)CC(N(C)C)C1(c2ccc(Cl)cc2)CCC1` (stereo not drawn), “inactive”. Turning to `NCCCC(N)CC(=O)NCC1NC(=O)C(CO)NC(=O)C(N)CNC(=O)C(C2CCN=C(N)N2)NC(=O)C(=CNC(N)=O)NC1=O` (stereo not drawn) (H-[Dap]S[Dap](ξβ3hOrn)[ΔAla(3-NHCONH2)][X1]; lactam 1-C; configuration not given here), the outcome was inactive. Still for that read-out and setting: the same measure for `C[C@]12CC[C@H]3[C@@H](CCC4=CC(=O)CC[C@@H]43)[C@@H]1CC[C@@H]2OC(=O)CCc1ccccc1`: “inactive”; for `O=C(O)CCCc1ccccc1`: “inactive”. Consider `NS(=O)(=O)c1cc2c(cc1Cl)NC=NS2(=O)=O`, for which the compound was called inactive. On the same count and under the same terms, the same measure for `CC1=NS(=O)(=O)c2cc(Cl)ccc2N1`: “inactive”; for `O=c1[nH]cc(F)c(=O)[nH]1`: “inactive”; for `C[C@@H](O)[C@H]1C(=O)N2C(C(=O)O)=C(S[C@@H]3CN[C@H](C(=O)N(C)C)C3)[C@H](C)[C@H]12`: “inactive”. Regarding `O=C1CCC(N2C(=O)c3ccccc3C2=O)C(=O)N1` (stereo not drawn), the compound was called inactive. On to `CC(C)(C(=O)O)c1ccc(C(O)CCCN2CCC(C(O)(c3ccccc3)c3ccccc3)CC2)cc1` (stereo not drawn), for which the call was inactive. Same read-out and setting: with `CCOC(=O)c1ncn2c1CN(C)C(=O)c1cc(F)ccc1-2` the entry was “inactive”.

Consider `CCN(CC)C(=S)SSC(=S)N(CC)CC`, for which the call was inactive.
